Active and inactive are the calls of the source.
assay: PSAC antagonists in infected red cells, primary screen, cell-based, P. falciparum Indochina, OD700, 1 h (AID 1154); conditions: P. falciparum Indochina infected RBC osmotic lysis, higher = more signal, called active from +8 up or from −8 down

z-score, active:
CN(C)C(=O)[C@]1(CCS(=O)(=O)c2ccccc2)N=C(c2ccc(OCCCO)cc2)O[C@@H]1c1ccccc1N=[N+]=[N-] 31.2
CN(C)C(=O)[C@@]1(CCS(=O)(=O)c2ccccc2)N=C(c2ccc(OCCCO)cc2)O[C@H]1c1ccccc1 28.3
O=C1C[C@@](C(=O)NCCN2CCOCC2)(c2ccc([N+](=O)[O-])cc2)[C@@H](c2ccc(CO)cc2I)N1C1CCCCC1 15.3
C=CCN1Cc2ccccc2[C@H]2OC(c3ccc(OCCCO)cc3)=N[C@@]2(CC=C)C1=O 29.9
COc1ccc(C(O)C2C=CC3C(=O)N(c4ccccc4)C(=O)C3N2Nc2ccc([N+](=O)[O-])cc2)cc1 (stereo unspecified) 14.3
COCCOC(=O)N1C(=O)[C@@]2(c3cc(C#CCC(C(=O)OC)C(=O)OC)ccc31)[C@H](C(=O)N1CCc3cc(OC)c(OC)cc3C1)[C@H]1C(=O)O[C@H](c3ccccc3)[C@H](c3ccccc3)N1[C@@H]2c1ccc(OCCO)cc1 9.36

z-score, inactive:
CC(C)OC(=O)C=C1C[C@@H](c2ccc(C(F)(F)F)cc2)O[C@@H](c2ccc(C(F)(F)F)cc2)O1 2.79
C=CCOC(=O)[C@H]1[C@@H]2C(=O)O[C@@H](c3ccccc3)[C@@H](c3ccccc3)N2[C@@H](c2ccc(OCCOC(=O)[C@H]3C[C@H]4C(=O)N[C@@H](CCCCNC(C)=O)C(=O)N4[C@H]3c3ccc(O)cc3)cc2)[C@]12C(=O)Nc1ccccc12 1.59
CC(CO)N1C(=O)[C@@H]2[C@H]3C(=O)OCC=C[C@H]3OC23C=CCN(Cc2ccccc2)C(=O)[C@@H]13 (stereo partly specified) 0.116
COCCOC(=O)N1C(=O)[C@@]2(c3cc(C#Cc4ccc(OC)cc4)ccc31)[C@H](C(=O)Nc1nc3ccccc3s1)[C@H]1C(=O)O[C@H](c3ccccc3)[C@H](c3ccccc3)N1[C@@H]2c1ccc(O)cc1 3.75
O=C1OCCC=C[C@H]2OC34C=CCN(Cn5nnc6ccccc65)C(=O)[C@H]3N(CCCCCCO)C(=O)[C@@H]4C12 (stereo partly specified) 0.987
CCCCN1CC=CC23O[C@@H]4/C=C\CCC(C)OC(=O)C4[C@H]2C(=O)N(C(CO)C(C)C)[C@@H]3C1=O (stereo partly specified) 1.65
COC(=O)[C@H](Cc1ccccc1)N1CC(/C=C/C2CC2)=C[C@H]1[C@H](O)Cc1ccccc1 1.74
CCCCCCc1nc(C2CC2)cc2c1[Si](C(C)C)(C(C)C)OC2 0.834
Cc1ccc(S[C@]2(C(=O)NCC(F)(F)F)CC(=O)N(C3CCCCC3)[C@@H]2c2ccc(CO)cc2I)cc1 4.35
CCCC[C@@H]1C[C@H]1[C@@H](NC(=O)Cc1ccccc1)c1ccc(-c2ccccc2)cc1 1.1
COC(=O)[C@@]1(Cc2ccc(OC)cc2)[C@H]2c3cc(C(=O)N(C)C)n(Cc4ccc(Cl)c(C(F)(F)F)c4)c3C[C@H]2CN1C(=O)c1ccccc1 7.57
C=C(C)C1CCC(C(O)C2C=CC3C(=O)N(C)C(=O)C3N2N2CCCCC2)CC1 (stereo unspecified) 1.23
COCCOC(=O)N1C(=O)[C@@]2(c3cc(C#CCNC(N)=O)ccc31)[C@H](C(=O)N1CCc3cc(OC)c(OC)cc3C1)[C@H]1C(=O)O[C@H](c3ccccc3)[C@H](c3ccccc3)N1[C@@H]2c1ccccc1OCCO 3.14
O=C1OCCC/C=C\[C@H]2OC34C=CCN(CCN5CCOCC5)C(=O)[C@H]3N(CCCCCCO)C(=O)[C@@H]4C12 (stereo partly specified) 3.78
C#CCN([C@@H](Cc1ccc(O)cc1)C(=O)OC)[C@@H](/C=C/C1CC1)[C@H](O)Cc1ccccc1 3.41
O=C1O[C@@H](c2ccccc2)[C@@H](c2ccccc2)N2[C@@H](c3ccccc3OCCO)[C@]3(C(=O)Nc4ccc(C#CCCO)cc43)[C@@H](C(=O)N3CCCCCCC3)[C@H]12 1.01
CCOC(=O)C1=C[C@@H](c2ccccc2)N(S(=O)(=O)c2ccc(C)cc2)[C@H]1c1ccccc1Cl 1.35
CCCNC(=O)[C@@]1(c2ccc([N+](=O)[O-])cc2)CC(=O)N(C2CCCCC2)[C@@H]1c1ccc(CO)cc1 2.1
COC(=O)Cn1c(C(=O)N(C)C)cc2c1C[C@H]1CN(C(=O)c3ccccc3)[C@@](Cc3ccc(F)cc3)(C(=O)OC)[C@@H]21 0.628
O=C1c2ccccc2[C@](Cc2ccccc2I)(C(=O)NCC(F)(F)F)[C@H](c2ccc(CO)cc2)N1C1CCCCC1 7.04

assay: PSAC antagonists in infected red cells, primary screen, cell-based, P. falciparum Indochina, OD700, 2 h (AID 1155);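 further: lysis reports solute entry through the parasite surface anion channel PSAC; channel blockers reduce lysis of infected cells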; conditions: P. falciparum Indochina infected erythrocytes, osmotic lysis OD700; higher = more signal, called active from +8 up or from −8 down

z-score, active:
CC(C)(C)OC(=O)CC[C@@]1(C(=O)NCc2ccccc2)N=C(c2ccc(OCCCO)cc2)O[C@@H]1c1ccccc1N=[N+]=[N-] 30
CN(C)C(=O)[C@]1(CCS(=O)(=O)c2ccccc2)N=C(c2ccc(OCCCO)cc2)O[C@@H]1c1ccccc1N=[N+]=[N-] 27.2
CN(C)C(=O)[C@@]1(CCS(=O)(=O)c2ccccc2)N=C(c2ccc(OCCCO)cc2)O[C@H]1c1ccccc1 24.3

z-score, inactive:
COc1ccc([Si](C)(C)[C@H]2[C@H](CCO)O[C@@]3(C(=O)N(Cc4cccc(N5C(=O)COc6ccccc65)c4)c4ccccc43)[C@@H]2C)cc1 3.18
CN(C)CCCNC(=O)[C@@]1(c2ccc([N+](=O)[O-])cc2)CC(=O)N(CC23CC4CC(CC(C4)C2)C3)[C@@H]1c1ccc(CO)cc1I 2.32
C=C[C@@H](OC)[C@H](OC(=O)Nc1ccc(SC)cc1)c1ccc(O)c(F)c1 7.57
CCC(CC)C(O)C1C=CC2C(=O)N(c3ccccc3)C(=O)C2N1Nc1ccc(C(C)C)cc1 (stereo unspecified) 1.19
COC(=O)[C@@]1(Cc2ccc(F)cc2)[C@H]2c3cc(C(=O)N(C)C)n(CCc4ccc(O)c(OC)c4)c3C[C@H]2CN1C(=O)c1ccccc1 0.236
CC(C)[Si](C#CCCCC#N)(O[C@H](c1ccccc1)c1cn([C@H](CO)Cc2ccccc2)nn1)C(C)C 0.4
Cc1cc(C)c(C(O)C2C=CC3C(=O)NC(=O)C3N2Nc2ccc(Cl)cc2Cl)c(C)c1 (stereo unspecified) 1.18
CCOc1cc(C(O)C2C=CC3C(=O)N(C)C(=O)C3N2Nc2ccccc2)ccc1O (stereo unspecified) 1.45
O=C1O[C@H](c2ccccc2)[C@H](c2ccccc2)N2[C@H]1[C@@H](C(=O)Nc1nc3ccccc3s1)[C@]1(C(=O)Nc3ccc(C#CCCO)cc31)[C@H]2c1ccc(O)cc1 1.05
CC(C)OC(=O)C=C1C[C@@H](c2ccc(C(F)(F)F)cc2)O[C@@H](c2ccc(C(F)(F)F)cc2)O1 -0.301
C=CCOC(=O)[C@H]1[C@@H]2C(=O)O[C@@H](c3ccccc3)[C@@H](c3ccccc3)N2[C@@H](c2ccc(OCCOC(=O)[C@H]3C[C@H]4C(=O)N[C@@H](CCCCNC(C)=O)C(=O)N4[C@H]3c3ccc(O)cc3)cc2)[C@]12C(=O)Nc1ccccc12 0.512
CC(CO)N1C(=O)[C@@H]2[C@H]3C(=O)OCC=C[C@H]3OC23C=CCN(Cc2ccccc2)C(=O)[C@@H]13 (stereo partly specified) -1.05
COCCOC(=O)N1C(=O)[C@@]2(c3cc(C#Cc4ccc(OC)cc4)ccc31)[C@H](C(=O)Nc1nc3ccccc3s1)[C@H]1C(=O)O[C@H](c3ccccc3)[C@H](c3ccccc3)N1[C@@H]2c1ccc(O)cc1 0.756
O=C1OCCC=C[C@H]2OC34C=CCN(Cn5nnc6ccccc65)C(=O)[C@H]3N(CCCCCCO)C(=O)[C@@H]4C12 (stereo partly specified) 1.02
CCCCN1CC=CC23O[C@@H]4/C=C\CCC(C)OC(=O)C4[C@H]2C(=O)N(C(CO)C(C)C)[C@@H]3C1=O (stereo partly specified) -0.361
COC(=O)[C@H](Cc1ccccc1)N1CC(/C=C/C2CC2)=C[C@H]1[C@H](O)Cc1ccccc1 0.714
CCCCCCc1nc(C2CC2)cc2c1[Si](C(C)C)(C(C)C)OC2 -0.225
Cc1ccc(S[C@]2(C(=O)NCC(F)(F)F)CC(=O)N(C3CCCCC3)[C@@H]2c2ccc(CO)cc2I)cc1 1.29
CCCC[C@@H]1C[C@H]1[C@@H](NC(=O)Cc1ccccc1)c1ccc(-c2ccccc2)cc1 0.283
COC(=O)[C@@]1(Cc2ccc(OC)cc2)[C@H]2c3cc(C(=O)N(C)C)n(Cc4ccc(Cl)c(C(F)(F)F)c4)c3C[C@H]2CN1C(=O)c1ccccc1 1.42
C=C(C)C1CCC(C(O)C2C=CC3C(=O)N(C)C(=O)C3N2N2CCCCC2)CC1 (stereo unspecified) 0.737
COCCOC(=O)N1C(=O)[C@@]2(c3cc(C#CCNC(N)=O)ccc31)[C@H](C(=O)N1CCc3cc(OC)c(OC)cc3C1)[C@H]1C(=O)O[C@H](c3ccccc3)[C@H](c3ccccc3)N1[C@@H]2c1ccccc1OCCO 0.178
O=C1OCCC/C=C\[C@H]2OC34C=CCN(CCN5CCOCC5)C(=O)[C@H]3N(CCCCCCO)C(=O)[C@@H]4C12 (stereo partly specified) -0.652
C#CCN([C@@H](Cc1ccc(O)cc1)C(=O)OC)[C@@H](/C=C/C1CC1)[C@H](O)Cc1ccccc1 0.761
O=C1O[C@@H](c2ccccc2)[C@@H](c2ccccc2)N2[C@@H](c3ccccc3OCCO)[C@]3(C(=O)Nc4ccc(C#CCCO)cc43)[C@@H](C(=O)N3CCCCCCC3)[C@H]12 0.83
CCOC(=O)C1=C[C@@H](c2ccccc2)N(S(=O)(=O)c2ccc(C)cc2)[C@H]1c1ccccc1Cl 1.16
CCCNC(=O)[C@@]1(c2ccc([N+](=O)[O-])cc2)CC(=O)N(C2CCCCC2)[C@@H]1c1ccc(CO)cc1 1.01
